Compound activity deposited in PubChem by Johns Hopkins Ion Channel Center.
This is a sample that favours compounds with a hit; in the whole collection about 1.6% have one here.
KCNQ2 enhance – potentiators of rat KCNQ2 potassium channel | O88943 | actives 0.54% (n = 310,000) | AID 2239 | CHO-K1 KCNQ2, FluxOR thallium flux fluorescence; active compounds read high | B-score at 10 µM;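 active means fluorescence ratio B-score at least 3 SD of library B-scores, with initial fluorescence B-score within 3 of them, cut at about 5.3 in these data; same plate scores as AID 2156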;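 further: B-score of peak minus minimum over baseline fluorescence ratio after K+ and Tl+ stimulus; positive B-score means potentiation of KCNQ2 with more thallium influx and brighter signal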
KCNQ2 inh – inhibitors of rat KCNQ2 potassium channel; O88943; CHO-K1 KCNQ2, FluxOR thallium flux, 20 min; active compounds read low; B-score at 10 µM; actives 1.1% (n = 310,000); AID 2156;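 active means fluorescence ratio B-score at most minus 3 library SDs, with starting brightness B-score within 2 library SDs, cut at about -5.5 in these data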
Kir21 conf inh – confirmation of mouse Kir2.1 potassium channel inhibitors. shares compounds with KCNQ2 enhance. Kir2.1-expressing cells, FluxOR thallium flux fluorescence; active compounds read low. Tl flux remaining, % of negative control (active compounds read low), % at 10 µM. actives 41% (n = 2,300). AID 2032;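 active means Primary-screen hit whose thallium flux fell at least 3 control SD below untreated wells in both duplicates, with normal baseline fluorescence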;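 further: 0% = blank wells without stimulus and 100% = stimulated no-compound controls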
HEK293 Tl flux – parental HEK293 activity in Kir2.1 inhibitor counter-screen; parental HEK293 cells, FluxOR thallium flux fluorescence; 0% = unstimulated blank wells; FluxOR signal as % of negative control (100 = no effect), % at 10 µM; actives 19% (n = 2,300); shares compounds with KCNQ2 enhance; AID 2105;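 active means dye signal at least 3 control SD above or below untreated wells in both duplicates, raw fluorescence within 3, either direction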;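 further: percent is based on the flux ratio of peak minus minimum fluorescence over baseline F0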
CHO-K1 ctr – parental CHO-K1 activity in KCNQ2 potentiator counter-screen | actives 43% (n = 1,200) | activity increase over 3SD of controls, % at 10 µM | AID 2282 | parental CHO-K1 cells, FluxOR thallium flux fluorescence; zero = vehicle mean+3SD, 100% = vehicle-minus-blank window | shares compounds with KCNQ2 enhance;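 active means signal rise of at least 3 SD above the untreated control mean, in both duplicate wells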;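 further: counter screen of KCNQ2 potentiator hits so any rise reflects channel-independent effects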
KCNQ1 sel pot – selectivity of KCNQ2 potentiators: effect on human KCNQ1. shares compounds with KCNQ2 enhance. activation over 3SD threshold, % at 10 µM. actives 28% (n = 1,200). CHO KCNQ1 stable, FluxOR thallium flux fluorescence; beyond 3SD, as % of vehicle-control signal. AID 2283;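 active means fluorescence ratio rise of at least 3 SD of vehicle wells above their mean, in both replicate wells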;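 further: 0% = vehicle mean plus 3 SD and 100% = vehicle minus unstimulated blank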
Target sequence (P51787 whole entry, looked up): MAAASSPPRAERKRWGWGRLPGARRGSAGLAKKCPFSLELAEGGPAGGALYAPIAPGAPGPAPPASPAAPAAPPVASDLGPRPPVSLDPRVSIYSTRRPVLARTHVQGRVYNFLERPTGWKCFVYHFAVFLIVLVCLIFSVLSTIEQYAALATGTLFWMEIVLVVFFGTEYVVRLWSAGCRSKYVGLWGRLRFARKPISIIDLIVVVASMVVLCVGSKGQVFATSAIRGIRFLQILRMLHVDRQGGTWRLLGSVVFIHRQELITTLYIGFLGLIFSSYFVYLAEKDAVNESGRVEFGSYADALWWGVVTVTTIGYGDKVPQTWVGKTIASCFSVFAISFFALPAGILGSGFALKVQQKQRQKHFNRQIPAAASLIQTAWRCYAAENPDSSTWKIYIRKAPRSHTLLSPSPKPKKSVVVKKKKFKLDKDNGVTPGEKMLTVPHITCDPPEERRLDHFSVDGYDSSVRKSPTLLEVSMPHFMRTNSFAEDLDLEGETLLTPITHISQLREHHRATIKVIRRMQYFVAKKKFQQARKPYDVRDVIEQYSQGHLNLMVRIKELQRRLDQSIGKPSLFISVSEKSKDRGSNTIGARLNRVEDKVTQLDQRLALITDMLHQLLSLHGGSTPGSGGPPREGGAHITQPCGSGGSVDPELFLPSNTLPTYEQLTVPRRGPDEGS
KCNQ2 pot conf – rat KCNQ2 channel potentiator confirmation; potentiation, less the hit threshold, % at 10 µM; actives 68% (n = 1,200); shares compounds with KCNQ2 enhance; CHO-KCNQ2 cells, FluxOR thallium flux fluorescence;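 active means fluorescence ratio rising 3 SD or more over the vehicle control mean in both replicates, plus primary screen hit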;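 further: peak minus minimum thallium fluorescence divided by baseline after K/Tl stimulus; 0% = vehicle mean plus 3 SD and 100% = vehicle minus unstimulated blank difference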
Kir2-1 sel – tests whether KCNQ2 potentiators also affect mouse Kir2.1; actives 2% (n = 1,200); HEK293 Kir2.1, FluxOR thallium flux fluorescence; shares compounds with KCNQ2 enhance; activity over 3SD threshold, % at 10 µM; AID 2345;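 active means fluorescence ratio rise of at least 3 SD above the vehicle-control mean, seen in both replicates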;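 further: 0% = vehicle mean plus 3 SD and 100% = vehicle minus no-stimulus blank window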
KCNQ2 W236L MoA – KCNQ2 potentiators acting on retigabine-insensitive rat KCNQ2 W236L mutant; shares compounds with KCNQ2 enhance; CHO KCNQ2-W236L, automated patch clamp current; current increase over 3SD of negative controls (%), active compounds read high, % at 25 µM; actives 10% (n = 940); AID 2558;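 active means current increase at least 3 SD of the untreated controls above them in both duplicate recordings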
Starred values were filed as active, the others as inactive; i = inactive; x = not tested or not shown.

SMILES	KCNQ2 enhance	KCNQ2 inh	Kir21 conf inh	HEK293 Tl flux	CHO-K1 ctr	KCNQ1 sel pot	KCNQ2 pot conf	Kir2-1 sel	others
C=CCn1c(SCc2ccccc2C#N)nnc1-c1cc(Br)ccc1O	x	i	i	i	x	x	x	x
CC(C)CCN(Cc1ccco1)S(=O)(=O)c1csc(C(N)=O)c1	x	i	58%*	i	x	x	x	x
COc1ccc(CNCC(O)COc2ccc(C)cc2[N+](=O)[O-])cc1 (configuration not stated)	x	i	26%*	i	x	x	x	x
CC1(C)OC(=O)N(c2ccccc2)C12C=Cc1cc(Br)ccc1O2 (configuration not stated)	x	i	x	x	x	x	x	x
O=C(NCC1CCCO1)C1CCCN(S(=O)(=O)c2ccc(Cl)cc2)C1 (configuration not stated)	0.92	i	x	x	x	x	x	x
Cc1ccc(CNC(=O)c2sc3nc4c(c(C(F)(F)F)c3c2N)CCC4)cc1	x	i	x	x	x	x	x	x
O=C(NCCCN1CCOCC1)NC12CC3CC(CC(C3)C1)C2	x	i	x	x	x	x	x	x
CCn1nc(C(=O)OCc2c(C)noc2C)c2ccccc2c1=O	8.4*	i	i	i	77*	-23	-18	-42
Cc1ccc(O)c(/C=N/NC(=O)Cc2ccc(Cl)cc2)c1	5.3*	i	i	i	-7	43*	-5	-21
O=C(CCc1cccc(Cl)c1)N1CCCC(Nc2ccccc2)C1 (configuration not stated)	-7	-7*	70%*	i	x	x	x	x
CN(C(=O)Nc1ccccc1)C1CCCCC1	0.2	i	x	x	x	x	x	x
CC(C)Oc1ccc(C2CC(=O)N(c3cccc(Br)c3)C2=O)cc1 (configuration not stated)	x	i	x	x	x	x	x	x
CC(C)(C)N(Cc1ccccc1)C(=O)COc1cccnc1[N+](=O)[O-]	x	i	x	x	x	x	x	x
O=C(CSc1nc2ccsc2c(=O)n1NC(=O)c1ccccc1)Nc1nccs1	x	i	x	x	x	x	x	x
Cc1nnc(N/N=C/c2cccc(OCc3ccc(Cl)c(Cl)c3)c2)n1N	0.55	i	x	x	x	x	x	x
O=C(Nc1cc2cccc([N+](=O)[O-])c2oc1=O)c1cccs1	2.1	i	x	x	x	x	x	x
O=C1OCC(c2ccccc2)=C1c1ccccc1	1	i	x	x	x	x	x	x
Cc1ccc(Nc2cc(C)nc3c(C)cccc23)cc1	1.4	i	36%*	i	x	x	x	x
O=S(=O)(c1ccc(Cl)cc1)N1CCSC1c1ccco1 (configuration not stated)	x	i	66%*	i	x	x	x	x
CSc1nnc(NC(=O)c2nc(S(=O)(=O)Cc3cccc(C)c3)ncc2Cl)s1	13*	i	x	x	-9	4.6*	84*	-62	KCNQ2 W236L MoA=35%*
CCOC(=O)c1ccc(-n2c(CN3CCC(O)CC3)nc3ccc([N+](=O)[O-])cc3c2=O)cc1	0.3	i	x	x	x	x	x	x
O=[N+]([O-])c1ccc(NCCNS(=O)(=O)c2ccccc2)c(C(F)(F)F)c1	x	i	i	i	x	x	x	x
CC(=O)C1=C(C)NC(SCC(=O)c2ccc(Cl)cc2)=C(C#N)C1c1ccco1 (configuration not stated)	12*	i	i	i	-21	17*	-24	-37
CCCn1c(N)c(N(CCOC)C(=O)Cc2ccc(S(=O)(=O)N3CCOCC3)s2)c(=O)[nH]c1=O	x	i	x	x	x	x	x	x
COc1cccc(CC(=O)Nc2ccccc2C(=O)N2CCOCC2)c1	0.29	i	x	x	x	x	x	x
SMILES	KCNQ2 enhance	KCNQ2 inh	Kir21 conf inh	HEK293 Tl flux	CHO-K1 ctr	KCNQ1 sel pot	KCNQ2 pot conf	Kir2-1 sel	others
CCC(=O)c1ccc(OCC(O)CNC(C)c2ccccc2)cc1 (configuration not stated)	0.04	i	x	x	x	x	x	x
CCC(=O)N(CCC(c1ccccc1)c1ccco1)Cc1cccs1 (configuration not stated)	-14	-14*	62%*	i	x	x	x	x
Cc1ccc(CS(=O)(=O)c2ncc(Cl)c(C(=O)Nc3nnc(C(C)C)s3)n2)cc1	16*	i	i	182%*	0	-13	102*	-46	KCNQ2 W236L MoA=77%*
COc1ccccc1NC(=S)NCCSc1ccc(Cl)cc1	x	i	x	x	x	x	x	x
C=CCn1c(=S)[nH]c2scc(-c3ccc(C)o3)c2c1=O	16*	i	i	384%*	4.1*	-13	46*	-21	KCNQ2 W236L MoA=i
S=c1[nH]nc(-c2cccs2)n1/N=C/c1c(Cl)cccc1Cl	7.4*	i	i	i	-4	-20	7.3*	-38	KCNQ2 W236L MoA=i
COc1cc(CNC2CCCC2)cc(Cl)c1OCc1ccc(F)cc1	x	i	x	x	x	x	x	x
CN(C)CCN(C(=O)c1ccc2ccccc2c1)c1nc2c(F)cccc2s1	x	i	x	x	x	x	x	x
COCCSc1nc(N)c2c3c(sc2n1)CN(C)CC3	x	i	x	x	x	x	x	x
COc1ccc(C)cc1Nc1n[n+](-c2ccccc2)c(-c2cc(OC)c(OC)cc2Br)s1	-6.4	-6.4*	53%*	i	x	x	x	x
O=C(NC(=S)Nc1ccccc1)c1csnn1	18*	i	i	487%*	-18	-13	73*	-5	KCNQ2 W236L MoA=i
O=C(NCc1ccco1)C1CCN(c2ccc(S(=O)(=O)N3CCOCC3)cc2[N+](=O)[O-])CC1	x	i	x	x	x	x	x	x
CCCCCCCCn1c2c(c(=N)c3ccccc31)CCC2	-5.7	-5.7*	14%*	i	x	x	x	x
Cc1ccc(C(C)NC(=O)c2ccncc2)cc1C (configuration not stated)	1	i	x	x	x	x	x	x
CCCC(=O)Nc1ccc(NCc2ccc(C)s2)cc1	22*	i	i	i	-22	-32	85*	-27	KCNQ2 W236L MoA=i
O=C(NCc1ccco1)C(c1cccs1)N(C(=O)C1COc2ccccc2O1)c1cccc(O)c1 (configuration not stated)	x	i	x	x	x	x	x	x
COc1ccc(OC(C)C(=O)NCCC2=CCCCC2)cc1 (configuration not stated)	x	i	48%*	i	x	x	x	x
CCOC(=O)N1CCC(c2cc(=O)n3[nH]cc(C(=O)OC)c3n2)CC1	x	i	x	x	x	x	x	x
O=C(NC(Cc1ccccc1)C(=O)O)c1ccccc1 (configuration not stated)	x	i	x	x	x	x	x	x
CC1C(=O)N2CCCc3cc(NC(=O)C(=O)NCc4cccnc4)cc1c32 (configuration not stated)	x	i	x	x	x	x	x	x
COc1cc(/C=N/NC(=O)c2cc(-c3cccc(OC(C)C)c3)nc3ccccc23)ccc1O	1.2	i	x	x	x	x	x	x
CCc1ccc(C(=O)CN2C(=O)NC(C)(CCc3ccccc3)C2=O)cc1 (configuration not stated)	x	i	x	x	x	x	x	x
